Where “and” joins values, the source holds several entries; their conditions need not be identical. Equal values may be shown once. Inconclusive results are not listed. Some structures have more than one record in an assay (separate samples or runs), and their calls can disagree. Calls of active or inactive are those of the source. Unless noted, the call rests on the fitted dose curve.
Assays:
[1] = Nuclear factor erythroid 2-related factor 2/antioxidant responsive element (Nrf2/ARE) small molecule agonists: qHTS cell viability counter screen in human keratinocytes (AID 1919968; active means well fitted curve in the direction sought with a large enough effect in the repeat runs; an effect the other way counts as inactive or inconclusive; further: nearly all actives have a fitted effect of over 55% in size; further: potency means the concentration at half of the fitted maximal effect)
Outline: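 After a 5 h attachment period, ARE-reporter keratinocytes were dosed with compounds in DMSO and then cultured 23 h at 37 C. Cell viability came from CellTiter-Fluor signal read after a further 1 h.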

[2] = Nuclear factor erythroid 2-related factor 2/antioxidant responsive element (Nrf2/ARE) small molecule agonists: luciferase reporter gene qHTS assay in human keratinocytes (AID 1919969); further: nearly all actives have a fitted effect of over 35% in size
[3] = molecular target: Gonadotropin-releasing hormone receptor (Homo sapiens) (UniProt P30968); assay: Human gonadotropin-releasing hormone receptor (GnRHR) small molecule agonists, calcium flux assay in GnRHR-HEK293 cells (AID 1920063); further: nearly all actives have a fitted effect of over 35% in size
Gonadotropin-releasing hormone receptor (Homo sapiens), sequence (P30968 whole entry, looked up): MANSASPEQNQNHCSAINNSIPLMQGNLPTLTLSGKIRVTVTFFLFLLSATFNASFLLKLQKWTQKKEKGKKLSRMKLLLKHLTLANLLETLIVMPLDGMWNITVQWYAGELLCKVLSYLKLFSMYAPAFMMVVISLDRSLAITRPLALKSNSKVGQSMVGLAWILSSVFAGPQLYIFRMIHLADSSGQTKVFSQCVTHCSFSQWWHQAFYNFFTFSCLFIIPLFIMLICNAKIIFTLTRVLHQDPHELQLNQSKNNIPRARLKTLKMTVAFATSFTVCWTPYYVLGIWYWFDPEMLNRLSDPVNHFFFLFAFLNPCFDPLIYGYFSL
Outline: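 We seeded human GnRHR-expressing HEK293 cells for 18 hours, loaded them with calcium dye for an hour at 37 C, added test compounds, and recorded fluorescence intensity kinetically for three minutes.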

[4] = molecular target: KiSS-1 receptor (Homo sapiens) (UniProt Q969F8); assay: Human kisspeptin (KISS1R) small molecule agonists, calcium flux assay in KISS1R-HEK293 cells (AID 1920064; active means well fitted curve in the direction sought with a large enough effect in the repeat runs; an effect the other way counts as inactive or inconclusive)
KiSS-1 receptor (Homo sapiens), sequence (Q969F8 whole entry, looked up): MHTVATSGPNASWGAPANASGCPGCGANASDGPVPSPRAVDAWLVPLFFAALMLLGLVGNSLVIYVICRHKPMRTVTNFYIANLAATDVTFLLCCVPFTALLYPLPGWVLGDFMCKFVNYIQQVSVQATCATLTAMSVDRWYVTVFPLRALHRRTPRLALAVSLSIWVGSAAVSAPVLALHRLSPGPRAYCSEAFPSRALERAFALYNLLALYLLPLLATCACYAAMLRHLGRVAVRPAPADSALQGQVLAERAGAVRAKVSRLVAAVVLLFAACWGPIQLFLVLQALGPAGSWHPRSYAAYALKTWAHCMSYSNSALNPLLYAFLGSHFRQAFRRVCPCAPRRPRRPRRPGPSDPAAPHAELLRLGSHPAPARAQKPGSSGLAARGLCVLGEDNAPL
Outline: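 Kinetic calcium assay, 1 s sampling over 3 min at Ex/Em 480/540, in HEK293 cells engineered with human KISS1R; compounds delivered in DMSO after 1 h dye loading.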

[5] = G protein-coupled receptor (GPCR) small molecule agonists, calcium flux assay: HEK293 wild type cell line counter screen (AID 1920065)
Outline: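 Calcium-sensitive dye, loaded 1 h at 37 C into cells cultured 18 h, reports compound-evoked calcium release as fluorescence (Ex/Em 480/540), measured over 3 min. Agonist mode; 15-point titrations, triplicate.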

[6] = p53 small molecule agonists, cell-based qHTS assay with human liver microsomes (AID 1963577);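 further: p53 response element beta-lactamase reporter cells with liver microsomes plus NADPH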
Outline: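 p53RE-bla cells; 5 h settle, 37 C/5% CO2; cpd + HLM 0.5 mg/mL + NADPH 0.5 mg/mL (final); 16 h 37 C; LiveBLAzer 2 h RT dark; fluorescence readout.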

[7] = p53 small molecule agonists, cell-based qHTS assay with rat liver microsomes (AID 1963578)
Outline: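 Rat liver microsome activation: microsomes 0.5 mg/mL, NADPH 0.5 mg/mL final; p53RE-bla cells, 16 h 37 C; LiveBLAzer readout, 2 h RT dark.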

[8] = p53 small molecule agonists, cell-based qHTS assay with human liver microsomes: qHTS cell viability counter screen (AID 1963579); further: nearly all actives have a fitted effect of over 45% in size; further: potency means the concentration at half of the fitted maximal effect
Outline: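 Luminescent CellTiter-Glo read-out, 30 min at room temperature, gauged cytotoxicity in p53RE-bla cells exposed 16 h at 37 C to DMSO-dissolved compounds with metabolic activation by human liver microsomes and NADPH, each 0.5 mg/mL final.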

[9] = p53 small molecule agonists, cell-based qHTS assay (AID 1963582; active means well fitted activation curve with a large enough effect in the signal ratio in the repeat runs, not every such curve was filed as active; the % refers to the signal ratio)
Outline: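 In this cell-based concentration-response screen, a p53 response element drives beta-lactamase; cells received DMSO-borne compounds after 5 h culture and were incubated a further 16 h before FRET substrate development.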

[10] = molecular target: 5-hydroxytryptamine receptor 2A (Homo sapiens) (UniProt P28223); assay: 5-hydroxytryptamine receptor 2A (HTR2A) small molecule antagonists, cell-based qHTS assay (AID 1963586); further: nearly all actives have a fitted effect of over 45% in size
5-hydroxytryptamine receptor 2A (Homo sapiens), sequence (P28223 whole entry, looked up): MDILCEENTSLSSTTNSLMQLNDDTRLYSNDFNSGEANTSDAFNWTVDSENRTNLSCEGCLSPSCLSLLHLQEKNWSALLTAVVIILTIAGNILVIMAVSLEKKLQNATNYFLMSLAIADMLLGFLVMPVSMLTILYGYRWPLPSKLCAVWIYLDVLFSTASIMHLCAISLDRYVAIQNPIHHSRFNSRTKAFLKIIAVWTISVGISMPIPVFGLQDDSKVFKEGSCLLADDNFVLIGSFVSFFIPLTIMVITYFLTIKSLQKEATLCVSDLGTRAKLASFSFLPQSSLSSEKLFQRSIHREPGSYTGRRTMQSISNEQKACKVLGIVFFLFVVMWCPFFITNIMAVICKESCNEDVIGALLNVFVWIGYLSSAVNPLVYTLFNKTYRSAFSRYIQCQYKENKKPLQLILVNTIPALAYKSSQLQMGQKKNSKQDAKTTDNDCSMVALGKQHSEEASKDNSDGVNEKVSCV
Outline: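 Antagonist-mode intracellular calcium assay: DOI (4 nM) added after 5 min compound pre-incubation at room temperature to dye-loaded HTR2A-CHO cells. Fluorescence followed for 3 min, sampled every second.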

[11] = molecular target: 5-hydroxytryptamine receptor 2A (Homo sapiens) (UniProt P28223); assay: 5-hydroxytryptamine receptor 2A (HTR2A) small molecule agonists, cell-based qHTS assay (AID 1963587); further: nearly all actives have a fitted effect of over 30% in size; further: potency means the concentration at half of the fitted maximal effect
Outline: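 HTR2A-CHO cells, plated 18 h at 37 C/5% CO2, dye-loaded 1 h at 37 C; compounds in DMSO added by pin tool (agonist mode). Intracellular calcium flux read as kinetic fluorescence on FDSS over 2 min at 1 s intervals.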

[12] = molecular target: Muscarinic acetylcholine receptor M1 (Homo sapiens) (UniProt P11229); assay: Cholinergic receptor muscarinic 1 (CHRM1) small molecule antagonists, cell-based qHTS assay (AID 1963588); further: nearly all actives have a fitted effect of over 40% in size
Muscarinic acetylcholine receptor M1 (Homo sapiens), sequence (P11229 whole entry, looked up): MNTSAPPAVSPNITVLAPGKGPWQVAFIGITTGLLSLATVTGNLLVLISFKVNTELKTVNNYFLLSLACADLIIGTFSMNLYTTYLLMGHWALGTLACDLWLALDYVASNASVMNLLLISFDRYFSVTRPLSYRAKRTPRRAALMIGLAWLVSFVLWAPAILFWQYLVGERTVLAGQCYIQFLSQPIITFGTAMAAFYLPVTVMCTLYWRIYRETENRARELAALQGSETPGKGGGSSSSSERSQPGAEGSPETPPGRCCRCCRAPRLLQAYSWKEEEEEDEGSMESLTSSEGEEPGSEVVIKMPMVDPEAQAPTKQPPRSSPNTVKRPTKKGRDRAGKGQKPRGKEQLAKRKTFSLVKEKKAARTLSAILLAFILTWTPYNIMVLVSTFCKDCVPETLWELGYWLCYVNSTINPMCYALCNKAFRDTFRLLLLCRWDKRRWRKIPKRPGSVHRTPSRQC
Outline: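 CHRM1-CHO calcium-flux assay, antagonist mode. Cells were seeded 18 h, dye-loaded 1 h at 37 C and given compound for 5 min at RT, then acetylcholine was added at 50nM. FDSS fluorescence was read 3 min; 15 concentrations, three runs.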

[13] = molecular target: Muscarinic acetylcholine receptor M1 (Homo sapiens) (UniProt P11229); assay: Cholinergic receptor muscarinic 1 (CHRM1) small molecule agonists, cell-based qHTS assay (AID 1963589); further: nearly all actives have a fitted effect of over 35% in size
Outline: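 Measures agonist-induced intracellular calcium rise. Stable human CHRM1 CHO line, 1 h dye load at 37 C, compounds from DMSO, kinetic fluorescence read.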

[14] = cAMP Responsive Elements (CRE) small molecule agonists, cell-based qHTS assay (AID 1963590)
Outline: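 A CRE-responsive beta-lactamase reporter in HEK 293T cells was used. Treatment ran 3 h at 37 C; detection used LiveBLAzer B/G FRET substrate for 2 h at room temperature.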

[15] = cAMP Responsive Elements (CRE) small molecule antagonists, cell-based qHTS assay (AID 1963591; active means well fitted inhibition curve with a large enough effect in the signal ratio in the repeat runs, not every such curve was filed as active; the % refers to the signal ratio)
Outline: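 HEK293T cells carrying a CRE-driven beta-lactamase reporter receive compound and NKH477 (0.25 uM final) for 3 h. Fluorescence from LiveBLAzer B/G FRET substrate is read after 2 h at room temperature.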

[16] = molecular target: Beta-2 adrenergic receptor (Homo sapiens) (UniProt P07550); assay: Adrenergic beta2 receptor (ADRB2) small molecule antagonists, cell-based qHTS assay (AID 1963592); further: series mostly up to about 92 µM; nearly all actives have a fitted effect of over 50% in size
Beta-2 adrenergic receptor (Homo sapiens), sequence (P07550 whole entry, looked up): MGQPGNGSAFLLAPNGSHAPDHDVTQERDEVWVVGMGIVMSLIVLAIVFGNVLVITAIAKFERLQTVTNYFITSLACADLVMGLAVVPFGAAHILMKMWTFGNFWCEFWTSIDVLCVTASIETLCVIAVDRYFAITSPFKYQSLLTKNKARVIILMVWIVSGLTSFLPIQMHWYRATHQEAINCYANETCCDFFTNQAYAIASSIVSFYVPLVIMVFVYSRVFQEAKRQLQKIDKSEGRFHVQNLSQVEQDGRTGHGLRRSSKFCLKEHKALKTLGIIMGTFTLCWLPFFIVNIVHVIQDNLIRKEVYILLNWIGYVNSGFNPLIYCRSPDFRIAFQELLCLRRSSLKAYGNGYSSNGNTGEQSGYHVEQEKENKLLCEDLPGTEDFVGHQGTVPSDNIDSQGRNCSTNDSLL
Outline: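 Cells (CHO, stable ADRB2 overexpression) incubated 18-20hr at 37C; compounds added from DMSO; agonist mix (1nM isoproterenol, 100uM IBMX, 25uM Ro-20-1724) added; 0.5hr RT; d2-cAMP and anti-cAMP-cryptate added; 1hr RT; 665/615 nm read.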

[17] = molecular target: Beta-2 adrenergic receptor (Homo sapiens) (UniProt P07550); assay: Adrenergic beta2 receptor (ADRB2) small molecule agonists, cell-based qHTS assay (AID 1963593);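 further: CHO cells stably overexpressing human ADRB2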
Outline: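 CHO cells stably over-expressing ADRB2 were plated overnight at 37C, then dosed with compounds plus a stimulation mix containing 100uM IBMX and 25uM Ro-20-1724 for 0.5hr at room temperature. cAMP was measured by HTRF competition, 1hr.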

[18] = molecular target: D(2) dopamine receptor (Homo sapiens) (UniProt P14416); assay: Dopamine D2 receptor (DRD2) small molecule agonists, cell-based qHTS assay (AID 1963594); further: nearly all actives have a fitted effect of over 35% in size
D(2) dopamine receptor (Homo sapiens), sequence (P14416 whole entry, looked up): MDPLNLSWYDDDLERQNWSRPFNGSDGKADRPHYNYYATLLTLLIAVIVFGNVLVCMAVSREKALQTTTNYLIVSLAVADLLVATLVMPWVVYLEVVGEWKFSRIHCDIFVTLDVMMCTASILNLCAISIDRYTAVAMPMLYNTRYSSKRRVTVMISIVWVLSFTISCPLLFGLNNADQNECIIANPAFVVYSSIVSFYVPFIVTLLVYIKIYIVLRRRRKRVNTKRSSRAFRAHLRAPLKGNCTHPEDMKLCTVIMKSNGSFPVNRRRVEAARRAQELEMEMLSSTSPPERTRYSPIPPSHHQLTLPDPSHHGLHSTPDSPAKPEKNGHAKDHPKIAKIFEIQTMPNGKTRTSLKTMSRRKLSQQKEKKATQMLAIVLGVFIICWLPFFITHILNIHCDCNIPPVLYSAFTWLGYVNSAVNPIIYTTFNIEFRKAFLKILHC
Outline: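 HEK293 cells stably expressing DRD2 were cultured 24 h at 37 C, then given Ro20-1724 (0.1 mM final) and compounds for 10 min at room temperature. NKH477 (200nM) was then added for 30 min. cAMP was read by HTRF.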

[19] = p53 small molecule agonists, cell-based qHTS assay with rat liver microsomes: qHTS cell viability counter screen (AID 1963580); further: nearly all actives have a fitted effect of over 45% in size; further: potency means the concentration at half of the fitted maximal effect
Outline: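 p53RE-bla HCT-116 cells (4,000/well) rested 5 h at 37 C, then given Tox21 compounds in DMSO with rat liver microsomes (0.5 mg/mL final) plus NADPH (0.5 mg/mL final) for 16 h at 37 C. Viability read by CellTiter-Glo luminescence after 30 min at room temperature.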

[20] = molecular target: D(2) dopamine receptor (Homo sapiens) (UniProt P14416); assay: Dopamine D2 receptor (DRD2) small molecule antagonists, cell-based qHTS assay (AID 1963595; active means well fitted inhibition curve with a large enough effect in the signal ratio in the repeat runs, with a control signal flat; the % refers to the signal ratio; further: potency means the concentration at half of the fitted maximal effect)
Outline: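 Antagonism was scored as restored cAMP in HEK293-DRD2 cells. These cells were stimulated with 200 nM NKH477 and 12 nM quinpirole for 30 min at room temperature, in the presence of 0.1 mM Ro20-1724.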

Measured: Potency

CN(C)N=Nc1ccccc1
not listed: [19] | [20]
inactive: all other assays above

C=COCCCC
not listed: [11] | [15]
inactive: all other assays above

O=c1[nH]c2ccccc2c(=O)n1CCCl
not listed: [19]
inactive: all other assays above

CCC(C)C1CCCCC1=O (configuration not stated)
not listed: [14] | [17]
inactive: all other assays above

C(=C\c1ccccc1)/c1ccccc1
not listed: [19]
inactive: all other assays above

O=C(O)c1cc(N=Nc2ccc(S(=O)(=O)Nc3ccccn3)cc2)ccc1O
not listed: [10] | [11] | [12] | [13] | [20]
inactive: all other assays above

COc1ccccc1N=Nc1c(S(=O)(=O)O)cc2cc(S(=O)(=O)O)cc(NC(C)=O)c2c1O
active: [1] 40.7 µM
not listed: [15] | [16] | [17] | [18] | [19] | [20]
inactive: all other assays above

O=C1c2ccccc2C(=O)C1c1ccc2cc(S(=O)(=O)O)cc(S(=O)(=O)O)c2n1
active: [1] 58.9 µM
not listed: [19]
inactive: all other assays above

Oc1ccccc1O
not listed: [9] | [10] | [11] | [12] | [13] | [17]
inactive: all other assays above

CCC(OCCCOC)OC(C)=O (configuration not stated)
not listed: [14]
inactive: all other assays above

C=CCS(=O)(=O)O
not listed: [19]
inactive: all other assays above

CN(C)C(=S)SC(=S)N(C)C
50.2 µM (active) and inactive: [11]
41.8 µM (active) and inactive: [8]
active: [1] 1.11 µM and 1.09 µM | [19] 16.6 µM and 5.76 µM
not listed: [14] | [15]
inactive: all other assays above

Clc1ccccc1C(c1ccccc1)(c1ccccc1)n1ccnc1
active: [1] 30.6 µM | [20] 61.1 µM
not listed: [10] | [11] | [12] | [13] | [14] | [15] | [18]
inactive: all other assays above

O=C(O)C1CCC(C(=O)O)CC1 (configuration not stated)
not listed: [13]
inactive: all other assays above

— PubChem BioAssay (Tox21)
